From PubChem BioAssay
Only some compounds are listed: those with a hit (about 3.2% of all), similar ones and a draw of the others.
CBFb-RUNX1 inh = CBF-beta/RUNX1 interaction disruption | Q01196+Q13951 | AlphaScreen CBFb-His/RUNX1-biotin binding, biochemical | Potency, µM (doses to about 59.8 µM), for the others: at the top dose activity, negative = inhibition, usual class: inhibitors | 230,000 tested, under 10 active | AID 1477; note: % of control where 0% means no effect
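Room-temperature protein-protein interaction test with 30 nM each of His-tagged CBF-beta and biotinylated RUNX1, 15 min with compound, then 90 min with nickel plus streptavidin beads. Signal read in AlphaScreen mode.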
Tau fluor counter = counter-screen for tau fibril formation inhibitors; tau K18 P301L Alexa594 fluorescence, heparin fibrillization; 280,000 tested, 0.93% active; AID 1463; Potency, µM (top dose mostly 57.7 µM), for the others: at the top dose activity change, negative = decrease; note: potency is the fitted concentration of half-maximal effect; % is set by controls: 0 for no effect and ±100 for the full control effect; nearly all actives have a fitted effect of over 55% in size
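Human tau K18 P301L (15 uM unlabeled, 0.24 uM Alexa 594-labeled) in 100 mM sodium acetate pH 7 with 20 uM heparin, 6 hr at 37 C. ThT 30 uM added, 1 hr ambient; Alexa 594 FP and total fluorescence read at 555/632 nm.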
LMNA splice mod = changes lamin A minigene splicing in HeLa cells; HeLa LMNA splicing GFP/RFP minigene ratio, 48 h; Potency, µM (doses to about 46.1 µM), for inactives: top-dose ratio change, negative = inhibition, usual class: inhibitors; 200,000 tested, 0.01% active; AID 1487; active = well fitted inhibition curve with a large enough effect in the signal ratio, with a control signal flat, not every such curve was filed as active; inconclusive = small, poorly fitted or top-dose-only effect, or effect the other way, or a change in a side signal; the % refers to the signal ratio; note: potency is the fitted concentration of half-maximal effect; % is set by controls: 0 for no effect and ±100 for the full control effect
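S3 HeLa stable clones carrying a lamin A-EGFP splicing minigene plus DsRed2 were seeded at 600 cells/well in Opti-MEM with 2% FBS, pin-dosed and incubated 48 h at 37°C. Acumen cytometry (488 nm) gave the GFP/RFP total-intensity ratio.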
JMJD2E inh = JMJD2E (human) inhibition; JMJD2E catalytic domain, FDH-coupled NADH fluorescence (FDH is formaldehyde dehydrogenase); Potency, µM (series often up to 57.1 µM), without a hit: at the top dose activity change, negative = inhibition, hits mostly inhibitors; 230,000 tested, 1.6% active; AID 2147; active = well fitted inhibition curve with a large enough effect, not every such curve was filed as active; inconclusive = small, poorly fitted or top-dose-only effect, or another doubt; inactive = no such curve, though single readings can be large or run the other way;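 note: potency is the fitted concentration of half-maximal effect; 0% = wells with enzyme and -100% = buffer wells without enzyme; nearly all actives have a fitted effect of over 50% in size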
Target sequence (B2RXH2 1-337 limits assumed): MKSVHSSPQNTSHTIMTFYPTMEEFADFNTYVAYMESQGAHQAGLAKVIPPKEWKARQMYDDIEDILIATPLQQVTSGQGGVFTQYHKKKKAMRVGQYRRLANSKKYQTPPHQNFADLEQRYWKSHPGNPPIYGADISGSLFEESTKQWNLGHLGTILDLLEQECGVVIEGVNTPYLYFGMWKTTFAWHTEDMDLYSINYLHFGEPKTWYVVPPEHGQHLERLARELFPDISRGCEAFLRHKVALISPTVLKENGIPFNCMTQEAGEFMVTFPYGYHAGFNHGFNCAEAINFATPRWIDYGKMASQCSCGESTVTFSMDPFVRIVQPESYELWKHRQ
Tau fibril FP = tau fibrillization inhibition (FP) | Potency, µM (highest dose often 57.7 µM), for the others: at the top dose activity, negative = inhibition, hits mostly inhibitors | AID 1468 | K18 P301L tau heparin fibrillization, Alexa594 FP, 6 h | P10636 | 280,000 tested, 0.39% active; note: potency is the fitted concentration of half-maximal effect; % is set by controls: 0 for no effect and ±100 for the full control effect; nearly all actives have a fitted effect of over 55% in size
Target sequence (P10636 561-689 P618L limits assumed): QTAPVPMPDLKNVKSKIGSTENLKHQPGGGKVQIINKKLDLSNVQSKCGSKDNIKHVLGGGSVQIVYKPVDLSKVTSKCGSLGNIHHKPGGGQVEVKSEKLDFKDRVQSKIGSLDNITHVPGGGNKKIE
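Quantitative HTS format: compounds meet 15 uM recombinant K18 P301L tau and Alexa 594-tau tracer in 100 mM sodium acetate pH 7; 20 uM heparin triggers fibrillization at 37 C over 6 hr; FP gives the signal.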
Tau fibril ThT = inhibitors of human tau fibril formation, thioflavin T binding; P10636; recombinant tau K18 P301L (four-repeat tau fragment), heparin-induced fibrillization, ThT fluorescence; Potency, µM (doses to about 57.4 µM), inactives show at the top dose activity, negative = inhibition, most hits filed as inhibitors; 270,000 tested, 2.1% active; AID 1460; note: potency is the fitted concentration of half-maximal effect; % is set by controls: 0 for no effect and ±100 for the full control effect; nearly all actives have a fitted effect of over 55% in size
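Heparin-induced fibrillization of the P301L-mutant K18 repeat-domain fragment of human tau was followed by ThT binding in quantitative high-throughput format.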
* marks the source's active call; other numbers are inactive results; u = inconclusive; x = not tested or not shown; [ ] = another dose, or the depositor's remark. Unless noted, calls come from the whole dose curve; as a rule, active = well fitted curve in the direction sought with a large enough effect; inconclusive = small, poorly fitted or top-dose-only effect, or another doubt; inactive = no such curve, though single readings can be large; an effect the other way counts as inactive or inconclusive.

SMILES	CBFb-RUNX1 inh	Tau fluor counter	LMNA splice mod	JMJD2E inh	Tau fibril FP	Tau fibril ThT
CCc1nc2nc(C)c(NS(=O)(=O)c3ccc(C)cc3)c(=O)n2[nH]1	x	0.2%	x	x	6.2%	1.1%
Cc1cc(/C=N/Nc2nc(N)ncc2[N+](=O)[O-])c(C)n1-c1ccccc1F	-16.5%	-24.2%	x	-8.6%	5.7%	15.8µM*
Cc1ccc(NS(=O)(=O)c2cc(C(=O)Nc3cccc([N+](=O)[O-])c3)ccc2C)cc1	-9.8%	u	u	-1.6%	10.4%	4.3%
Cn1cccc1-c1nc2ccc(NC(=O)c3cccs3)cc2[nH]1	-23.1%	u	5.1%	-10.5%	6.5%	11.2µM*
COc1ccc(NC(=O)CSc2nc(-c3ccccc3)[nH]c2-c2ccccc2)cc1OC	x	15.8µM*[quencher]	x	x	1.5%	u
CN1CCS/C1=C/C=C1/SC(=S)N(Cc2ccccc2)C1=O	7.5%	8.1%	-13.5%	-2.1%	5.6%	12.2%
Cc1ccc(S(=O)(=O)c2nc(Nc3nccs3)sc2Cl)cc1	-8.6%	15.8µM*[quencher]	u	-1.5%	2.3%	u
Cc1ccc(C(=O)CSC2=C(C#N)C(c3ccco3)C3=C(CCCC3=O)N2)cc1 (stereo unspecified)	-4.7%	-29.5%	-16.5%	-8.9%	10.6%	15.8µM*
O=C(N/N=C/c1ccc([N+](=O)[O-])o1)c1cc2c(ccc3ccccc32)o1	11.7%	u	x	u	-8.1%	1.12µM*
O=C(NCCc1c[nH]c2ccccc12)C1CCC(Cn2c(=S)[nH]c3ccccc3c2=O)CC1 (stereo unspecified)	-6.0%	3.98µM*[quencher]	-16.8%	0.4%	0.2%	u
Cc1ccccc1-c1cc(C(=O)Nc2sc(C)c(C)c2C(N)=O)c2ccccc2n1	-3.2%	u	-4.3%	-9.7%	u	22.4µM*
COC(=O)[C@H](Cc1ccccc1)NC(=O)O[C@@H]1C(=O)c2ccc(OC)cc2O[C@H]1c1cccc(C(F)(F)F)c1	1.2%	-11.4%	x	4.4%	-2.6%	-3.0%
COc1ccc(C(=O)/C=C/c2ccc(F)cc2)c(OC(=O)c2ccc([N+](=O)[O-])cc2)c1	-0.8%	12.6µM*[quencher]	u	1.5%	0.3%	10µM*
COc1ccc(-c2cc(-c3cc(OC)ccc3O)[nH]n2)cc1	-11.8%	15.8µM*[quencher]	u	u	-0.1%	u
CC1CCCN(S(=O)(=O)c2ccc(NC(=O)Cn3nnc(-c4ccccc4F)n3)cc2)C1 (stereo unspecified)	4.6%	u	3.9%	-0.3%	20µM*	7.7%
CC1CCCN(c2ccc(C(=O)Nc3ccc4c(c3)OCO4)cc2[N+](=O)[O-])C1 (stereo unspecified)	u	u	u	0.0%	4.9%	7.08µM*
O=c1[nH]c(=O)c2nnc(N/N=C\c3ccc(O)cc3)nc2[nH]1	-7.5%	-10.2%	u	3.2%	-1.0%	3.98µM*
CCOC(=O)C1=C(CN2CCN(c3cc(C)ccc3C)CC2)NC(=O)NC1c1ccccc1 (stereo unspecified)	x	-16.1%	x	x	0.6%	-14.7%
CC(=O)N(\C=C/C=C/C=C1\Sc2ccccc2C1=O)c1ccccc1	-28.3%	u	-2.4%[46 µM]	14.1µM*	u	6.31µM*
CCOc1ccc(-n2c(C)nc3cc(C(=O)NCc4ccc(C)cc4)ccc32)cc1	x	-4.6%	9.2%[46 µM]	x	11.1%	-2.8%
Nc1ccc(O)c(-c2nc3ccccc3s2)c1	u	u	5.8%	u	u	10µM*
Cc1oc2c(c1C(=O)Nc1ccc(OC(F)(F)F)cc1)C1=NCCN1C=N2	x	-10.2%	-3.0%[46 µM]	x	5.4%	-1.3%
COc1ccc(N(Cc2cccs2)C(=O)COc2ccc([N+](=O)[O-])cc2)cc1	x	-26.8%	-10.6%[46 µM]	x	3.4%	-8.1%
CCOC(=O)c1c(C)[nH]c(N=Nc2cccc(C)c2)c1C	u	u	-7.6%	0.7%	6.5%	10µM*
COC(=O)NC/C=C\c1nc(CCCO)co1	1.3%[13.1 µM]	-6.1%[11.6 µM]	x	x	0.0%[11.6 µM]	-4.8%[11.5 µM]
SMILES	CBFb-RUNX1 inh	Tau fluor counter	LMNA splice mod	JMJD2E inh	Tau fibril FP	Tau fibril ThT
c1coc(CNc2nc(N3CCCCC3)nc3ccccc23)c1	6.7%	-14.0%	u	u	2.2%	-11.6%
Clc1ccc(NNc2ccnc3cc(Cl)ccc23)cc1	u	u	-0.8%	-4.4%	-8.5%	3.16µM*
COc1ccc2c(c1)[N+](C)(C)C(C)(C)C=C2C	1.3%	-5.9%	u	20µM*	4.7%	-5.5%
CC(=O)N[C@H](C(=O)O)C(C)(C)SN=O	17.9%	-4.9%	-17.6%	6.8%	u	u
CC(=O)N1CCCc2cc(S(=O)(=O)N(C)CC(=O)Nc3ccc(C(C)C)cc3)ccc21	x	-13.4%	2.2%[46 µM]	x	1.8%	-1.7%
CSC1=NSC2=NC(=O)/C(=C/c3coc4ccc(O)cc4c3=O)C(=N)N12	-3.2%	u	u	u	-4.9%	22.4µM*
CCOC(=O)c1cccc(NC(=O)Cn2ncc3c(=O)oc4ccccc4c32)c1	x	-4.1%	x	x	2.7%	7.5%
Nc1c(C(=O)N/N=C/c2cccnc2)oc2nc(-c3ccccc3)cc(-c3ccco3)c12	-16.0%	-15.4%	x	u	1.0%	u
COc1ccc(/C=N/N(Cc2ccccc2)c2ccccc2)cc1O	-24.9%	14.1µM*[quencher]	u	-5.5%	u	u
O=C(/C=C/c1ccccc1)Nc1nc2n(n1)C(c1ccc(F)cc1)C=C(c1ccccc1)N2 (stereo unspecified)	x	3.2%	x	x	-5.3%	0.4%
CC(=O)Oc1ccc(C(=O)Cc2ccc3ccccc3n2)c(O)c1C	9.4%	-15.0%	-7.4%	-4.6%	0.6%	1.41µM*
Cc1ccc(N(CC(O)COCc2ccco2)S(=O)(=O)c2ccc(C)cc2)cc1 (stereo unspecified)	-2.7%	-23.3%	u	-7.7%	u	31.6µM*
Cc1ccc(S(=O)(=O)Nc2ccc(N3CCOCC3)nc2)cc1	-6.0%	-11.2%	x	7.3%	9.9%	-4.1%
CCc1cccc2c(-c3ccccc3)nc(SCC(=O)Nc3ccccc3OC)nc12	x	-8.9%	x	x	u	-11.7%
CC(=O)c1ccc(-c2c(C3C4C=CCC(C)C4C(=O)N3Cc3ccccc3)ccc3ccccc23)cc1 (stereo unspecified)	6.6%	x	x	x	x	x
CC[C@H](C)[C@H](NC(=O)[C@H](Cc1ccc(O)cc1)NC(=O)[C@H](Cc1cnc[nH]1)NC(=O)[C@H](CCCNC(=N)N)NC(=O)[C@H](CC(C)C)NC(=O)[C@H](C)NC(=O)[C@H](CO)NC(=O)[C@H](Cc1ccc(O)cc1)NC(=O)[C@H](Cc1ccc(O)cc1)NC(=O)[C@H](CCCNC(=N)N)NC(=O)[C@H](C)NC(=O)[C@H](CCSC)NC(=O)[C@H](CC(=O)O)NC(=O)[C@H](CCC(=O)O)NC(=O)[C@H](C)NC(=O)[C@@H]1CCCN1C(=O)[C@H](C)NC(=O)[C@H](CC(=O)O)NC(=O)[C@H](CCC(=O)O)NC(=O)CNC(=O)[C@@H]1CCCN1C(=O)[C@H](CC(N)=O)NC(=O)[C@H](CC(=O)O)NC(=O)[C@@H]1CCCN1C(=O)[C@H](CCCCN)NC(=O)[C@H](CO)NC(=O)[C@@H]1CCCN1C(=O)[C@@H](N)Cc1ccc(O)cc1)C(=O)N[C@@H](CC(N)=O)C(=O)N[C@@H](CC(C)C)C(=O)N[C@H](C(=O)N[C@H](C(=O)N[C@@H](CCCNC(=N)N)C(=O)N[C@@H](CCC(N)=O)C(=O)N[C@@H](CCCNC(=N)N)C(=O)N[C@@H](Cc1ccc(O)cc1)C(N)=O)[C@@H](C)O)[C@@H](C)CC	8.1%	x	x	x	x	x
COCCN(CCOC)c1nc(C)nc2c1nc(-c1ccccc1)n2CC1CCN(C)CC1	5.1%	-3.9%	x	u	5.7%	0.5%
